# Reference: the supplement of paper PMC13380429
# Unmarked numbers belong to inactive results.
# Test system: Vero E6 infected with SARS-CoV-2
# Test: inhibition of SARS-CoV-2 cytopathic effect; higher = more antiviral protection, active = above 15
# Conditions: 833.33 nM; 48 h
row,SMILES,inhibition of SARS-CoV-2 cytopathic effect
1,COc1ccc2cccc(CCNC(C)=O)c2c1 [agomelatine],-1.63%
2,COc1cc(-c2cc(-c3cccc(O)c3)cnc2N)cc(OC)c1OC,1.55%
3,Cc1ccc(Nc2c(F)cccc2Cl)c(CC(=O)O)c1 [lumiracoxib],0.6%
4,CC(=O)OC[C@H]1O[C@@H](n2ccc(=O)[nH]c2=O)[C@H](OC(C)=O)[C@@H]1OC(C)=O [uridine-triacetate],-3.59%
5,CN(Cc1cc(Br)cc(Br)c1N)C1CCCCC1 [bromhexine],3.11%
6,Cc1cc(C(C)(C)C)cc(C)c1CC1=NCCN1 [xylometazoline],-7.35%
7,OCc1cncc(F)c1 [5-fluoro-3-pyridyl-methanol],-0.19%
8,O=C(O)c1ccccc1-c1ccc(C(F)(F)F)cc1 [xenalipin],4.27%
9,CC(C)NCC(O)c1ccccc1Cl (stereo unspecified) [clorprenaline],1.39%
10,C[C@@H](c1ncncc1F)[C@](O)(Cn1cncn1)c1ccc(F)cc1F [voriconazole],-0.46%
11,O=C(O)C1=CCNCC1 [isoguvacine],3.23%
12,Oc1cc2c(cc1O)CN(C(=S)NCCc1ccc(Cl)cc1)CCC2 [capsazepine],-0.65%
13,Cn1cnc2c(F)c(Nc3ccc(Br)cc3F)c(C(=O)NOCCO)cc21 [binimetinib],-10.1%
14,CN(C)/C=N/c1c(I)cc(I)c(CCC(=O)O)c1I [iopodic-acid],0.26%
15,O=C(CBr)N1CC([N+](=O)[O-])([N+](=O)[O-])C1,-1.12%
16,N#Cc1cn([C@@H]2O[C@H](CO)[C@@H](O)[C@H]2O)c2ncnc(N)c12 [toyocamycin],-0.02%
